For one assay, the system named is CRL-7250. Put plainly: Cytotoxic Profiling of Annotated Libraries Using Quantitative High-Throughput Screening (AID 1296008). For max response: % is set by controls: 0 for no effect and ±100 for the full control effect. Note: potency is the fitted concentration of half-maximal effect. The conditions noted are these: Five cell lines viability, CellTiter-Glo ATP luminescence, 48-72 h; max response: active compounds read low. In short, it runs like this:
(§1)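 Compounds were pin-transferred onto cells and incubated 48 or 72 hr at 37 degree Celsius, 95% humidity. CellTiter-Glo was added, plates sat 10 min at room temperature, then ATP-coupled luminescence was imaged as the viability read-out.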

In another assay the test system is HEK293. The description is as above. The settings on record: Five cell lines viability, CellTiter-Glo ATP luminescence, 48-72 h; max response: active compounds read low. In short, it runs like this: as §1
A general note: ATP-based viability assays read luminescence as a measure of living cells.

In a further assay the test system is HaCat. The assay is described as above. The settings on record: Five cell lines viability, CellTiter-Glo ATP luminescence, 48-72 h; max response: active compounds read low. In short, it runs like this:
as §1

The next assay relates to KB-3-1. Described as above. The conditions noted are these: Five cell lines viability, CellTiter-Glo ATP luminescence, 48-72 h; max response: active compounds read low. A digest of the protocol: as §1
Assay [1] has as its system NIH3T3. The description is as above. The settings on record: Five cell lines viability, CellTiter-Glo ATP luminescence, 48-72 h; max response: active compounds read low. A digest of the protocol:
as §1

Assay [2] concerns NIH3T3. Put plainly: qHTS assay to identify novel small-molecules to repurpose for Merkel cell carcinoma treatment (AID 1296009). The settings on record: MCC and control cell lines, CellTiter-Glo viability, 72 h; at 44.8 µM (top of the series) unless noted. In short, it runs like this: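 qHTS format: cells treated with library compounds in DMSO across 8 (NPC) or 11 (MIPE) concentrations. Readout after 72 hr at 37 degree celsius was CellTiter-Glo luminescence.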
For orientation: qHTS replaces the single test concentration by a dilution series.

Results filed as inconclusive are left out. Unmarked numbers belong to inactive results. Activity calls are given as the source filed them. Calls come from the whole dose curve; as a rule, active = well fitted inhibition curve with a large enough effect; inconclusive = small, poorly fitted or top-dose-only effect; inactive = flat fitted curve, though single readings scatter.
Note: nearly all actives have a fitted effect of over 60% in size.

Turning to `O=C(O)[C@H](Cc1ccccc1)Oc1ccc(-c2ccccc2)cc1`, the max response is -13.4% in the assay on CRL-7250, 4.06% with HEK293 and -11.4% in the assay on HaCat. Besides, the call in the assay on KB-3-1, in the assay on NIH3T3 [1] and with NIH3T3 [2] was inactive.
For `O=C(COCC(=O)N1CCN(C(c2ccccc2)c2ccccc2)CC1)Nc1ccc(Cl)cc1C(=O)O`, the max response was -11.2% with CRL-7250, 4.17% with HEK293 and -6.79% in the assay on HaCat. Moreover, the compound was called inactive in the assay with KB-3-1, in the assay on NIH3T3 [1] and with NIH3T3 [2].
`O=C(/C=C/C=C/c1ccc2c(c1)OCO2)N1CCCCC1`: the compound was classed as inactive in the assay on CRL-7250, in the assay with NIH3T3 [1] and in the assay on NIH3T3 [2]. The max response with HEK293 is 3%; in the assay with HaCat it was 0.66%; in the assay with KB-3-1 it was 3.15%.
With `C=C1C[C@H](O)[C@@H](O)[C@@]2(C)C1[C@@H](O)[C@H]1OC(=O)C3[C@@H](C)[C@@H](O)[C@H](O)C2[C@]31C` (stereo not given in full), the figures for the max response with CRL-7250, with HEK293 and with HaCat were -9.79%, 3.52% and -3.92%, respectively. In addition, the call in the assay on KB-3-1, with NIH3T3 [1] and with NIH3T3 [2] was inactive.
In the case of `CCC(=O)OCC(=O)[C@@]1(OC(=O)CC)[C@@H](C)C[C@H]2[C@@H]3CCC4=CC(=O)C=C[C@]4(C)[C@@]3(F)[C@@H](O)C[C@@]21C`, the max response is -9.64% in the assay on CRL-7250, -7.33% with HEK293 and -29.8% with HaCat. Moreover, the call in the assay with KB-3-1, in the assay with NIH3T3 [1] and with NIH3T3 [2] was inactive.
On to `COc1ccc(C2C(C(=O)O)C(C(=O)O)C2c2ccc(OC)cc2O[C@@H]2O[C@H](CO)[C@@H](O)[C@H](O)[C@H]2O)c(O[C@@H]2O[C@H](CO)[C@@H](O)[C@H](O)[C@H]2O)c1` (stereo not given in full), for which the max response in the assay on CRL-7250 is -9.53%; in the assay with HEK293, -17.5%; with HaCat, 0.767%; in the assay with KB-3-1 it was -1.86%. The compound was classed as inactive with NIH3T3 [1]. Also, in the assay with NIH3T3 [2], the outcome was “inactive [at 17.4 µM]”.
With `CC1(C)CC[C@]2(C(=O)O)CC[C@]3(C)C(=CCC4[C@@]5(C)C(=O)C[C@H](O)[C@@](C)(CO)C5CC[C@]43C)[C@@H]2C1` (stereo not given in full), the max response in the assay on CRL-7250 was -2.6%; with HEK293, 3.17%; in the assay with HaCat it was -1.1%; with KB-3-1, 8.25%. The compound was classed as inactive in the assay with NIH3T3 [1]. Moreover, in the assay with NIH3T3 [2], the outcome was “inactive [at 17.4 µM]”.
On to `C[C@H]1/C=C/C=C/C=C/C=C/C=C/[C@@H](O)[C@H](C(=O)O)[C@H](O)C[C@H](O)CCC[C@H](O)C[C@H](O)C[C@H](O)[C@@H](C)C(=O)O[C@@H]1C`, for which the outcome in the assay on CRL-7250 and in the assay with NIH3T3 [1] was inactive. Moreover, the max response is 1.51% in the assay on HEK293, 2.29% in the assay with HaCat and 7.54% in the assay with KB-3-1. In the assay on NIH3T3 [2], the outcome was “inactive [at 17.4 µM]”.
For `N#Cc1ccc(C2CCCc3cncn32)cc1` (stereo not given), the max response was -28.9% in the assay with CRL-7250, -80.6% in the assay with HEK293 and 3.15% in the assay on HaCat. Moreover, the call with KB-3-1 and in the assay on NIH3T3 [1] was inactive. Besides, the outcome with NIH3T3 [2] was “inactive [at 17.4 µM]”.
As to `CC1(C)[C@@H]2CC=C(CO[C@@H]3O[C@H](CO[C@@H]4OC[C@H](O)[C@H](O)[C@H]4O)[C@@H](O)[C@H](O)[C@H]3O)[C@H]1C2`, the max response was 0.583% in the assay on CRL-7250, 2.49% in the assay with HEK293 and -0.954% with HaCat. Besides, the outcome in the assay with KB-3-1 and in the assay on NIH3T3 [1] was inactive. In the assay on NIH3T3 [2], the outcome was “inactive [at 17.4 µM]”.
Turning to `C[C@@H]1O[C@@H](O[C@H]2[C@@H]3C=CO[C@@H](O[C@@H]4O[C@H](CO)[C@@H](O)[C@H](O)[C@H]4O)[C@@H]3[C@@]3(CO)O[C@@H]23)[C@H](OC(=O)/C=C/c2ccc(O)cc2)[C@H](O)[C@H]1O`, the max response in the assay on CRL-7250 was -20.4%; with HEK293, -82.6%; with HaCat, -0.452%; with KB-3-1, -12.9%. In addition, in the assay on NIH3T3 [1], the compound was classed as inactive. The outcome with NIH3T3 [2] was “inactive [at 17.4 µM]”.
As for `COc1cc(Nc2nc3c(s2)CCCC3c2ccccc2)ccc1-n1cnc(C)c1` (stereo not given), the outcome in the assay with CRL-7250 and with NIH3T3 [1] was inactive. The max response in the assay on HEK293 was 3.81%; in the assay on HaCat it was -4.18%; with KB-3-1, -3.56%. For the same compound, the outcome in the assay on NIH3T3 [2] is “inactive [at 9.27 µM]”.
Take `COc1cc2nc(=NC(=O)c3cccnc3)n3c(c2cc1OC)NCC3`: the max response in the assay on CRL-7250 is 4.99%; in the assay with HEK293, -3.57%. Besides, in the assay with HaCat, the Potency is 16.4 µM (active). The call with KB-3-1, in the assay with NIH3T3 [1] and in the assay with NIH3T3 [2] was inactive.
Regarding `CO[C@@H]1[C@]2(O)C(=O)N3/C=C\C(C)(C)c4[nH]c5ccccc5c4/C=C\3C(=O)N2[C@]23[C@H](CO)C(C)(C)N2c2ccccc2[C@]13O`, the max response was 1.93% in the assay on CRL-7250, 0.736% with HEK293, -14.4% in the assay on HaCat and 7.79% in the assay with KB-3-1. Also, the compound was called inactive in the assay on NIH3T3 [1]. In the assay with NIH3T3 [2], the outcome was “inactive [at 17.4 µM]”.
In the case of `Nc1nc(COC(=O)c2ccc([N+](=O)[O-])cc2)nc(Nc2ccccc2)n1`, the max response with CRL-7250 is -7.38%; in the assay on HEK293, -16.5%; with HaCat it was -9.19%; in the assay on KB-3-1, -4.58%. Also, the outcome in the assay with NIH3T3 [1] and with NIH3T3 [2] was inactive.
For the compound `CCOC(=O)c1ccc(NC2CCCCC2)c(N)c1`, the compound was called inactive with CRL-7250, in the assay with NIH3T3 [1] and in the assay on NIH3T3 [2]. Also, the max response in the assay on HEK293 is -10.7%; with HaCat it was -10.7%; with KB-3-1, -6.34%.
For the compound `CCOc1ncc(S(=O)(=O)N2CCN(CC)CC2)cc1-c1nc2c(CC)n(CCOC)nc2c(=O)[nH]1`, the compound was called inactive in the assay with CRL-7250, with KB-3-1, with NIH3T3 [1] and with NIH3T3 [2]. Also, the max response in the assay with HEK293 was -6.31%; in the assay on HaCat, 2.49%.
In the case of `C=C(C)C(O)COc1ccc(CC(=O)O)cc1` (stereo not given), the figures for the max response in the assay on CRL-7250, in the assay with HEK293 and with HaCat were -8.29%, 2.49% and -1.96%, respectively. The compound was called inactive with KB-3-1, in the assay on NIH3T3 [1] and in the assay on NIH3T3 [2].
For the compound `CC(NC(=O)CC(=O)O)C(=O)Nc1ccccc1C(N)=O` (stereo not given), the max response with CRL-7250 was -2.72%; with HEK293, 2.48%; in the assay on HaCat, -2.92%; with KB-3-1, 3.19%. Besides, the result in the assay on NIH3T3 [1] and with NIH3T3 [2] was inactive.
In the case of `C[C@@H]1C[C@H]2OC(=O)[C@@]3(C)CCC[C@](C)(C23)[C@@]1(O)CCC1=CC(=O)OC1O` (stereo not given in full), the result in the assay with CRL-7250, in the assay on KB-3-1, with NIH3T3 [1] and in the assay on NIH3T3 [2] was inactive. In addition, the max response with HEK293 is -8.41%; in the assay with HaCat it was 3.15%.
Consider `CCC(C)/C=C(C)/C=C/C1=CC2=CC(=O)C(C)(O)C(OC(C)=O)C2CO1` (stereo not given), for which the compound was called inactive in the assay with CRL-7250, in the assay on NIH3T3 [1] and in the assay with NIH3T3 [2]. The max response was -22.7% in the assay with HEK293, 4.74% in the assay with HaCat and -4.84% with KB-3-1.
Regarding `CNc1nc(Cc2ccccc2)nc2c1CCNC[C@@H]2C`, the max response was -3.14% in the assay with CRL-7250, -0.288% with HEK293, -17.6% with HaCat and -9.65% with KB-3-1. Moreover, the call in the assay on NIH3T3 [1] and in the assay with NIH3T3 [2] was inactive.
For `CCC1(O)CC2c3cc(OC)c(OC)cc3CCN2CC1CC(C)C` (stereo not given), the max response is -19.7% in the assay with CRL-7250, 0.903% with HEK293, -10.4% in the assay with HaCat and 7.48% in the assay on KB-3-1. Moreover, the result in the assay on NIH3T3 [1] and in the assay on NIH3T3 [2] was inactive.
As to `Cc1cc(O[C@@H]2O[C@H](COC(=O)CC(=O)O)[C@@H](O)[C@H](O)[C@H]2O)c(C(C)C)cc1O`, the max response in the assay on CRL-7250 was 0.0068%; in the assay with HEK293, -1.41%; in the assay with HaCat, 0.109%; with KB-3-1 it was -13.3%. Besides, in the assay on NIH3T3 [1], the compound was called inactive. In addition, the outcome with NIH3T3 [2] was “inactive [at 17.4 µM]”.
`CC/C=C/C(O)C(O)C1=C(C)C(=O)C2(O1)C(=O)NC(OC)(C(=O)c1ccccc1)C2O` (stereo not given): the max response is 0.865% in the assay on CRL-7250, 2.1% in the assay with HEK293 and -3.32% with HaCat. Further, the outcome in the assay with KB-3-1 and in the assay on NIH3T3 [1] was inactive. Also, the outcome with NIH3T3 [2] is “inactive [at 17.4 µM]”.
